# In PubChem BioAssay (NCATS):
# Results filed as inconclusive are left out. Where a call stands in place of a potency, no number is given. Activity calls are given as the source filed them. Unless noted, the call rests on the fitted dose curve; in most records, active means well fitted curve in the direction sought with a large enough effect; inconclusive means small, poorly fitted or top-dose-only effect, or another doubt; inactive means no such curve, though single readings can be large; an effect the other way counts as inactive or inconclusive.
# Tests used:
# [1] = target: Mitogen-activated protein kinase 10 (Mus musculus) (UniProt Q61831); test: JNK3 AlphaScreen Assay (AID 530; active means well fitted curve in either direction with a large enough effect, not every such curve was filed as active;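 further: kinase came from lysate of stimulated human HepG2 cells; signal reports phosphorylation of biotinylated GST-cJun 1-79 at Ser73 with 10 µM ATP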); details: JNK3 lysate, c-Jun phosphorylation; series mostly up to 57.1 µM
# Procedure, shortened: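 Inhibitors reduce antibody binding to phosphorylated biotin-cJun, lowering AlphaScreen luminescence. Lysates from HepG2 cells pre-activated by IL-1beta plus TNF-alpha supplied JNK3; compounds were titrated.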
# [2] = target: Cytochrome P450 3A4 (Homo sapiens) (UniProt P08684); test: qHTS Assay for Inhibitors and Substrates of Cytochrome P450 3A4 (AID 884); details: recombinant CYP3A4, Luciferin-PPXE luminescence; series mostly up to 57.1 µM; further: nearly all actives have a fitted effect of over 50% in size; further: potency means the concentration at half of the fitted maximal effect
# Chain of Cytochrome P450 3A4 (Homo sapiens) (P08684 whole entry, looked up): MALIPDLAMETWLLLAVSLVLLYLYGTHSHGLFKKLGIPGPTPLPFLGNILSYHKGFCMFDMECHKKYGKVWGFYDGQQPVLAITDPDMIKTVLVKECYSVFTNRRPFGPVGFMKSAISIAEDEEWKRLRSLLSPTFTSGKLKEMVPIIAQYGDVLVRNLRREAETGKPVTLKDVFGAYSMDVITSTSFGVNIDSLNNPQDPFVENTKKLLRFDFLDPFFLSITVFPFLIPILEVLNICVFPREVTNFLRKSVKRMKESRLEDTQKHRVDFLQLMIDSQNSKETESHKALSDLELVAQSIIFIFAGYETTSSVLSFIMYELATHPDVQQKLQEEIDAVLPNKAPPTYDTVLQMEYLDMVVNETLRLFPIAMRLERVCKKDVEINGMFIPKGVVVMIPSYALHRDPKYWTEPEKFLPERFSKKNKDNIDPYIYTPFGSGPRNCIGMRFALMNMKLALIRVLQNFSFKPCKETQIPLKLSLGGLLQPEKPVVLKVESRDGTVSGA
# Procedure, shortened: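 20 nM human CYP3A4 with 25 uM Luciferin-PPXE (at KM) in 200 mM KPO4, preincubated 10 min with compound; NADPH regeneration started a 60 min RT reaction. Luciferin detected by luminescence, normalized to 57 uM ketoconazole as full inhibition.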
# [3] = target: Cytochrome P450 2C9 (Homo sapiens) (UniProt P11712); test: qHTS Assay for Inhibitors and Substrates of Cytochrome P450 2C9 (AID 883); details: recombinant CYP2C9, luciferin-H luminescence, 60 min; series mostly up to 11.4 µM; further: potency means the concentration at half of the fitted maximal effect; nearly all actives have a fitted effect of over 60% in size
# Chain of Cytochrome P450 2C9 (Homo sapiens) (P11712 whole entry, looked up): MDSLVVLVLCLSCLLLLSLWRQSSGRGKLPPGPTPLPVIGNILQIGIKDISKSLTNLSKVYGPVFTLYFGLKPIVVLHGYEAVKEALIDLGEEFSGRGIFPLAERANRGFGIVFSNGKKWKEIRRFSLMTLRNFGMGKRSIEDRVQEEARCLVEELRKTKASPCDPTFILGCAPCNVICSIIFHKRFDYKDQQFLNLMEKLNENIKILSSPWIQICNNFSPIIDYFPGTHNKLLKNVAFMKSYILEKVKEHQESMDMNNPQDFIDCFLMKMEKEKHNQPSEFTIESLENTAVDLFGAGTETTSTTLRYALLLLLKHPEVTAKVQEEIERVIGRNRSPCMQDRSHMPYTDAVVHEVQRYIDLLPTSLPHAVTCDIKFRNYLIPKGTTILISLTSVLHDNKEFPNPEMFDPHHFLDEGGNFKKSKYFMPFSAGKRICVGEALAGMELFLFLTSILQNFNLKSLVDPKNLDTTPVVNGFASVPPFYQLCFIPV
# Procedure, shortened: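 Human CYP2C9 (10nM) hydroxylated Luciferin-H (100uM, at its KM) to luciferin in 25mM KPO4. Compound was preincubated 10 min at 37C, then NADPH regeneration started a 60 min reaction at 37C. Luminescence was read after detection reagent, normalized to 57uM sulphaphenazole.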
# [4] = target: Cytochrome P450 3A4 (Homo sapiens) (UniProt P08684); test: qHTS Assay for Activators of Cytochrome P450 3A4 (AID 885); details: recombinant CYP3A4, Luciferin-PPXE luminescence, 60 min; series mostly up to 57.1 µM; further: nearly all actives have a fitted effect of over 65% in size
# Procedure, shortened: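 Signal was normalized against complete inhibition by 57 uM ketoconazole. The reaction used 20nM CYP3A4 with 25uM Luciferin-PPXE, 10-min compound preincubation and a 60-min NADPH-supported step at RT.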
# [5] = target: 3',5'-cyclic-AMP phosphodiesterase 4B (Homo sapiens) (UniProt Q07343); test: qHTS Assay for Inhibitors of PDE-IV (AID 607; active means well fitted activation curve with a large enough effect in the main read-out, with a control signal flat, not every such curve was filed as active); details: HEK293 ACTOne CNG channel cells, membrane potential fluorescence; series mostly up to 22.9 µM
# Chain of 3',5'-cyclic-AMP phosphodiesterase 4B (Homo sapiens) (Q07343 whole entry, looked up): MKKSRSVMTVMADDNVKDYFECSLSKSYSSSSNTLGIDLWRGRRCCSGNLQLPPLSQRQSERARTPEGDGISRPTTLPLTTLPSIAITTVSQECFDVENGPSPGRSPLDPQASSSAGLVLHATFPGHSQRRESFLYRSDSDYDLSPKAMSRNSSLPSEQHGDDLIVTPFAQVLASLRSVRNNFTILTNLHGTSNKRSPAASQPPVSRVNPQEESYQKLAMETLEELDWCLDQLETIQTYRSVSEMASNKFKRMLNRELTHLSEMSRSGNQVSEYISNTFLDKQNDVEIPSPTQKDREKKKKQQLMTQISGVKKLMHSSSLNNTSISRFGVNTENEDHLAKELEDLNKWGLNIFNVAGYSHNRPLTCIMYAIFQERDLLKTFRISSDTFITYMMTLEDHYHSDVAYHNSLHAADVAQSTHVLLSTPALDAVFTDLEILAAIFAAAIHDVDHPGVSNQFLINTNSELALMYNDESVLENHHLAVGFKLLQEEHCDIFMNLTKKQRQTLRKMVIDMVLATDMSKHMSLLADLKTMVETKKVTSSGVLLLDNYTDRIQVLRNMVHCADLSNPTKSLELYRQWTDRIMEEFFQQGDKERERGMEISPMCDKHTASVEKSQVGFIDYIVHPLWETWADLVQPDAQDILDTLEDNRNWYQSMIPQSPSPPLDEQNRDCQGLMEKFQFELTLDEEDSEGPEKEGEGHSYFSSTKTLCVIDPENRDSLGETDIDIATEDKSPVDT
# Procedure, shortened: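 Cell-based read-out of cAMP via a modified cyclic nucleotide-gated channel and membrane potential dye (535/590 nm) in HEK293 cells expressing PDE4 endogenously. Compounds tested up to 22.9 uM final; 100 uM RO 20-1724 reference.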
# [6] = target: Cytochrome P450 2C19 (Homo sapiens) (UniProt P33261); test: qHTS Assay for Inhibitors and Substrates of Cytochrome P450 2C19 (AID 899); details: recombinant CYP2C19, luciferin-H EGE luminescence; series mostly up to 11.4 µM; further: potency means the concentration at half of the fitted maximal effect; nearly all actives have a fitted effect of over 60% in size
# Chain of Cytochrome P450 2C19 (Homo sapiens) (P33261 whole entry, looked up): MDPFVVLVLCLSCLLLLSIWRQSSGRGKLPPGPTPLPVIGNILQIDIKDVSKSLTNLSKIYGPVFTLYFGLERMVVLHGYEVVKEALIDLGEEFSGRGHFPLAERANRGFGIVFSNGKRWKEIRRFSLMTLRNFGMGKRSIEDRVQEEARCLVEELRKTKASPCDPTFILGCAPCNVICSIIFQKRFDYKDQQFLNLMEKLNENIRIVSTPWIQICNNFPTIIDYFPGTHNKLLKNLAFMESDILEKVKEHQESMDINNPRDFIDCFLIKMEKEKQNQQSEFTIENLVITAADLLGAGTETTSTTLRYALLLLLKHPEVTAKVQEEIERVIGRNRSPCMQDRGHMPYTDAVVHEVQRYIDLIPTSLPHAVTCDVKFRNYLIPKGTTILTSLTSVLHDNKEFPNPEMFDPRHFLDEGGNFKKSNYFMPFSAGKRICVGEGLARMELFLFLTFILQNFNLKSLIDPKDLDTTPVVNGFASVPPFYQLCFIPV
# Procedure, shortened: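 Human CYP2C19 (5nM) with Luciferin-H EGE at 10uM (its KM) in 50mM KPO4 was preincubated with compound for 10 min at 37C. NADPH regeneration started a 60 min 37C reaction. Luciferin was read by luminescence, normalized to 57uM ketoconazole.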
smiles,measurement,setting,value
CCCn1c(C)nc2c(NCCCN(C)C)nc(C)nc21,outcome,[1],inactive
same,Potency,[2],inactive
COC(=O)c1ccc(C(NC(=O)OCc2ccccc2)/C(=C/[C@@H](C)C(=O)NCc2cc(C)n(C)n2)c2cccnc2)cc1 (stereo partly drawn),outcome,[1],inactive
same,Potency,[2],inactive
COC(=O)C1(C)C=CCN1C(=O)c1ccccc1 (stereo not drawn),outcome,[1],inactive
same,Potency,[2],inactive
CCCC[C@@H]1C[C@H]1C(NC(=O)c1cccnc1)c1ccc(-c2ccccc2)cc1 (stereo partly drawn),outcome,[1],inactive
same,Potency,[3],5.01 µM (active)
same,Potency,[4],inactive
CC(=O)N1C2(C=CC1(C)C(=O)NCc1ccc(C)o1)CCCCC2 (stereo not drawn),outcome,[1],inactive
same,Potency,[2],inactive
COC(=O)N1CC=CC1(C)C(=O)O (stereo not drawn),outcome,[1],inactive
same,Potency,[2],inactive
CC(C)NC(=O)[C@@H]1C[C@@]1(C)[C@@H](NC(=O)OCc1ccccc1)c1ccccc1,outcome,[1],inactive
same,Potency,[2],10 µM (active)
CC(=O)N1[C@H](Cc2ccccc2)C=C[C@]1(C)C(=O)O,outcome,[1],inactive
same,Potency,[2],inactive
COC(=O)[C@@]1(Cc2ccc(F)cc2)[C@H]2c3cc(C(=O)N4CCCC4)n(Cc4ccc(S(C)(=O)=O)cc4)c3C[C@H]2CN1C(=O)c1ccccc1,outcome,[1],inactive
same,outcome,[5],inactive
same,Potency,[4],inactive
COC(=O)c1ccc(C(NC(=O)OCc2ccccc2)/C(C)=C/[C@@H](C)C(=O)NC2CCCCC2)cc1 (stereo partly drawn),outcome,[1],inactive
same,Potency,[2],2 µM (active)
COC(=O)c1ccc(C(NC(=O)OCc2ccccc2)/C(F)=C/[C@@H](C)C(=O)NCc2nc3ccccc3s2)cc1 (stereo partly drawn),outcome,[1],inactive
same,Potency,[2],7.94 µM (active)
CC(Cc1ccccc1)C(=O)N(C)Cc1ccccc1 (stereo not drawn),outcome,[1],inactive
same,Potency,[2],inactive
C[C@H]1C2=C3C(CC[C@H]4C(OCc5ccc(F)cc5C(F)(F)F)OC[C@](C)([C@@H]34)N(C(=O)OC(C)(C)C)C2)C2COC(=O)OCC21 (stereo partly drawn),outcome,[1],inactive
same,outcome,[5],inactive
same,Potency,[4],inactive
COC(=O)N1[C@H](Cc2ccccc2)C=C[C@]1(C)C(=O)O,outcome,[1],inactive
same,Potency,[2],inactive
CC(Cc1ccccc1)C(=O)NCC1CC1 (stereo not drawn),outcome,[1],inactive
same,Potency,[2],inactive
CC1=C(C(=O)OCc2ccccc2)C(c2cccc([N+](=O)[O-])c2)NC(=O)N1CCCCCC(=O)O (stereo not drawn),outcome,[1],inactive
same,Potency,[2],inactive
COC(=O)c1ccc(C(NC(=O)OCc2ccccc2)/C(=C/[C@@H](C)C(=O)N(C)Cc2cccnc2)c2cccnc2)cc1 (stereo partly drawn),outcome,[1],inactive
same,Potency,[2],0.631 µM (active)
COC(=O)CCCCCN1C(=O)NC(c2ccc(-c3ccccc3)cc2)C(C(=O)OCc2ccccc2)=C1C (stereo not drawn),outcome,[1],inactive
same,Potency,[2],inactive
CO[C@H]1OC[C@@]2(C)[C@@H]3C4=C(CN2C(=O)OC(C)(C)C)[C@H](C)[C@H](CO)[C@H](CO)[C@H]4CC[C@H]13,outcome,[1],inactive
same,outcome,[5],inactive
same,Potency,[4],inactive
COCCNC(=O)[C@@]1(Cc2ccccc2)C=C[C@@H](C)N1C(=O)OC,outcome,[1],inactive
same,Potency,[2],inactive
C=C(CC1([C@@H](NP(=O)(c2ccccc2)c2ccccc2)[C@H]2C[C@@H]2CCCC)CC1)c1ccccc1,outcome,[1],inactive
same,outcome,[5],inactive
same,Potency,[2],1.58 µM (active)
same,Potency,[4],inactive
CNC(=O)C1(CC(C)C)C=CCN1C(=O)c1ccccc1 (stereo not drawn),outcome,[1],inactive
same,Potency,[2],inactive
COC(=O)N1[C@H](C)C=C[C@]1(Cc1ccccc1)C(=O)OC,outcome,[1],inactive
same,Potency,[2],inactive
C[C@H](CO)NC(=O)[C@H](C)[C@H]1C[C@]1(C)[C@H](NC(=O)OCc1ccccc1)c1ccccc1,outcome,[1],inactive
same,outcome,[5],inactive
same,Potency,[2],3.98 µM (active)
same,Potency,[4],inactive
same,Potency,[6],0.631 µM (active)
CCC/C=C(\CCC)C(NS(C)(=O)=O)c1ccccc1 (stereo not drawn),outcome,[1],inactive
same,outcome,[5],inactive
same,Potency,[4],inactive
same,Potency,[6],7.94 µM (active)
CNC(=O)C1(C)C=CCN1C(=O)c1ccccc1 (stereo not drawn),outcome,[1],inactive
same,Potency,[2],inactive
COC(=O)N1CC=CC1(C)C(=O)NCC1CC1 (stereo not drawn),outcome,[1],inactive
same,Potency,[2],inactive
COC(=O)N1[C@H](C)C=C[C@]1(Cc1ccccc1)C(=O)O,outcome,[1],inactive
same,Potency,[2],inactive
CCCn1c(C)nc2c(NCCO)nc(C)nc21,outcome,[1],inactive
same,Potency,[2],inactive
COCCNC(=O)[C@H](C)[C@@H]1C[C@@]1(C)[C@@H](NC(=O)OCc1ccccc1)c1ccccc1,outcome,[1],inactive
same,outcome,[5],inactive
same,Potency,[2],7.94 µM (active)
same,Potency,[4],inactive
same,Potency,[6],3.16 µM (active)
CNC(=O)[C@@]1(C)C=C[C@@H](Cc2ccccc2)N1C(C)=O,outcome,[1],inactive
same,Potency,[2],inactive
COC(=O)[C@@]1(Cc2ccccc2)C=C[C@@H](C)N1C(=O)c1ccccc1,outcome,[1],inactive
same,Potency,[2],inactive
CC(Cc1ccccc1)C(=O)N1CCN(C)CC1 (stereo not drawn),outcome,[1],inactive
same,Potency,[2],inactive
CC1=C(C(=O)OCc2ccccc2)C(C2CCCCC2)NC(=O)N1CCCCCC(=O)O (stereo not drawn),outcome,[1],inactive
same,Potency,[2],inactive
CC1(C(=O)NCc2ccccn2)C=CCN1C(=O)c1ccccc1 (stereo not drawn),outcome,[1],inactive
same,Potency,[2],inactive
COCCNC(=O)[C@H](C)[C@H]1C[C@]1(C)[C@H](NC(=O)OCc1ccccc1)c1ccccc1,outcome,[1],inactive
same,outcome,[5],inactive
same,Potency,[2],3.16 µM (active)
same,Potency,[4],inactive
